Screening results: PubChem BioAssay, several laboratories
PfM18AAP inh: blocks P. falciparum M18 aspartyl aminopeptidase; recombinant PfM18AAP, H-Glu-NHMec fluorogenic cleavage; inhibition, % at 7.35 µM; 290,000 tested, 1.2% active; AID 1822;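 active = inhibition above the campaign mean inhibition over all tested compounds plus 3 SD, cut at about 28% in these data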;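 also: 0% = plate median of test compound wells and 100% = 2 mM ZnCl2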
Rce1 inh: inhibitors of yeast Ras-converting enzyme | calls only | AID 2563 | 290,000 tested, 0.27% active | yeast membranes, quenched prenylated peptide cleavage fluorescence | Q03530;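 active = fall in fluorescence gain of 50% or more versus controls, with final raw signal at or below 3038400; inconclusive = same 50% fall but final raw signal above 3038400; inactive = fall in fluorescence gain under 50%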;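 also: plate controls were neutral control wells for no effect and wells lacking membranes for full effect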
ABHD5 PLIN5 PPI: inhibitors of human ABHD5-perilipin-5 interaction; Q00G26+Q8WTS1; Split G. princeps luciferase complementation, luminescence, 4 h; inhibition, % at 4 µM; 360,000 tested, 0.78% active; AID 602281;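 active = inhibition above the mean inhibition across every tested compound plus 3 SD, cut at about 22% in these data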;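 also: 0% = DMSO only wells and the 100% control is not disclosed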
Granule exo inh: lytic granule exocytosis inhibition. TALL-104 LAMP-1 surface exposure, flow cytometry; cells stimulated with thapsigargin and PMA. inhibition, % at 10 µM. 360,000 tested, 0.66% active. AID 651702;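 active = inhibition above about 55%, limit read from the data; inconclusive = no clear call, values can overlap the other calls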
Platelet DG rel: platelet dense granule release activity. inhibition, %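 (compounds screened at 7.5 µM in platelet-rich plasma)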. human platelet-rich plasma, SFLLRN dense granule ATP release, luminescence. 300,000 tested, 0.22% active;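 active = mean replicate score, as percent of positive control, at or above 50; inconclusive = mean below 50 but at least one replicate at or above 50; inactive = mean and every replicate below 50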
ABHD5 PLIN5 conf: confirmation of human ABHD5-PLIN5 interaction inhibitors; 2,200 tested, 67% active; shares compounds with ABHD5 PLIN5 PPI; inhibition, % at 4 µM; biochemical ABHD5-PLIN5 interaction, luminescence; in the data active = inhibition above about 23%;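 also: 0% = DMSO vehicle wells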
HNF4 counter: HNF4 split-luciferase signal hit, counter-screen | HNF4 dimerization, luminescence, biochemical | shares compounds with ABHD5 PLIN5 PPI | 2,200 tested, 77% active | inhibition, % at 4 µM;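 active = mean inhibition across replicate wells exceeding the computed hit threshold, cut at about 13% in these data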;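 also: light from luciferase halves that rejoin when HNF4 fusion proteins dimerize; 0% = DMSO only wells and the 100% control is not given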
* hit, by the source's call; i = inactive; ? = inconclusive; · = no result given. Rows were chosen to be rich in hits. Some 2.6% of all compounds tested hit in one or more screens of this group.

SMILES	PfM18AAP inh	Rce1 inh	ABHD5 PLIN5 PPI	Granule exo inh	Platelet DG rel	ABHD5 PLIN5 conf	HNF4 counter
CCOc1ccc(C(=O)CC(NCc2cccs2)C(=O)O)cc1 (stereo not given)	-17.6	i	56.7*	7.1	9.3	90.7*	110.4*
CC(C)CC1NC(=O)N(CC(=O)N2CCCc3ccccc32)C1=O (stereo not given)	0.4	i	-2.0	-0.8	6.8	·	·
Cc1ccc([C@H]2C[C@H](n3cc(COC(=O)c4ccccc4)nn3)[C@@H](O)CN2CC2CCCCC2)cc1	·	·	-0.1	19.9	·	·	·
COc1cc(CNc2ccc3c(c2)CCC3)cc(OC)c1O	37.6*	i	39.0*	18.4	4.9	57.4*	89.1*
CCOCCCNC(=O)c1cc2c(=O)n3cccc(C)c3nc2n1C	·	i	2.7	-4.2	-4.8	·	·
COc1ccc(C(C(=O)Nc2c(C)cccc2C)n2c(=O)c(-c3ccccc3)nc3ccccc32)cc1 (stereo not given)	·	·	-3.6	9.0	·	·	·
CCOC(=O)N1CCC(N(CCN(C)C)C(=S)Nc2cccc(SC)c2)CC1	27.7	i	1.3	-1.9	0.9	·	·
Cc1ccc2nc(N3CCN(Cc4nnnn4Cc4ccccc4)CC3)c(C#N)cc2c1	0.8	i	-10.4	2.4	14.5	·	·
O=C1C(=Cc2ccco2)CCC1=Cc1ccco1	·	·	37.1*	-0.5	·	59.0*	89.0*
O=C(O)c1ccc(S(=O)(=O)c2ccc([N+](=O)[O-])cc2[N+](=O)[O-])cc1	-46.8	i	42.3*	-5.5	-1.1	68.3*	110.2*
CC(C)(C)NC(=O)C(c1ccncc1)N(Cc1ccco1)C(=O)c1ccc(-c2ccccc2)[nH]1 (stereo not given)	3.1	i	30.1*	24.5	1.5	31.4*	43.5*
C/C(=C\COc1cc(=O)[nH]c2ccccc12)CCC(O)C(C)(C)O (stereo not given)	3.7	i	-2.4	-0.5	-4.1	·	·
O=C(Nc1ccccc1)Nc1ccc(NC(=O)c2ccccc2O)cc1	1.9	i	9.4	1.8	0.1	·	·
CCS(=O)(=O)Nc1c(C(=O)OC)[nH]c2ccccc12	-0.6	i	1.0	-0.6	0.5	·	·
Cc1nc2cc(C(F)(F)F)ccc2n1C1CCN(CC(=O)N2CCOCC2)CC1	-2.3	i	-4.5	2.1	1.0	·	·
COc1ccccc1CNC(=O)C1CCC(=O)N(CCCN2CCCC2=O)C1 (stereo not given)	2.4	i	-7.2	-4.3	2.3	·	·
CCOC(=O)COc1ccc(/C=C/[N+](=O)[O-])c(OCC(=O)OCC)c1	22.3	i	28.1*	18.4	0.8	62.5*	94.6*
COc1cc(C(=O)Oc2c(OC)cc(C(=S)N3CCOCC3)cc2OC)cc(OC)c1OC	1.4	i	1.0	-3.3	8.2	·	·
COc1cccc(C2=CC(=O)CCC2)c1	·	i	5.8	0.1	-2.1	·	·
COc1ccc(-c2nc3cc(C)c(Br)c(C)n3c2Cc2ccccc2C(F)(F)F)cc1OC	·	·	-1.8	-7.8	·	·	·
CC[C@@H](C)[C@@H]1CN([C@@H](C)CN2CCC[C@H]2CN2C(N)=NC[C@@H]2Cc2ccccc2)C(=N)N1CCCC1CCCC1	·	·	28.8*	21.5	·	10.6	-1.1
Cc1cccc(C)c1NC(=O)C(c1ccncc1)n1c(=O)c(-c2ccccc2)nc2ccccc21 (stereo not given)	·	·	-4.9	-0.5	·	·	·
Cc1cccc(N2CCN(S(=O)(=O)c3ccc(-c4coc(C)n4)cc3)CC2C)c1 (stereo not given)	-2.8	i	-1.6	5.0	-1.0	·	·
O=C(O)CCc1ccc(-c2ccc(Br)cc2)o1	-5.4	i	29.0*	2.5	-1.2	24.0*	71.2*
COc1cccc(C(=O)/C=C/c2ccc(OCC#N)c(OC)c2)c1	6.0	i	55.1*	2.9	-8.5	86.2*	77.2*
SMILES	PfM18AAP inh	Rce1 inh	ABHD5 PLIN5 PPI	Granule exo inh	Platelet DG rel	ABHD5 PLIN5 conf	HNF4 counter
Cc1ccc(S(=O)(=O)C=CS(=O)(=O)c2ccc(C)cc2)cc1	·	·	37.2*	-3.8	·	68.3*	108.3*
COc1ccc(-n2c(=O)cc(N3CC(C)OC(C)C3)[nH]c2=O)cc1 (stereo not given)	6.9	i	37.2*	0.8	-3.1	1.2	-0.8
CCOC(=O)c1ccc(N/C=C/C(=O)c2ccccc2)cc1	1.4	i	-2.6	-1.3	23.9	·	·
CCCCn1nnnc1C(c1ccnc2ccccc12)N1CCN(C/C=C/c2ccccc2)CC1 (stereo not given)	·	·	-7.4	-5.9	·	·	·
Cc1cc(C)nc(S/C=C/C(=O)c2ccccc2F)n1	27.0	i	47.8*	62.0*	-0.3	95.8*	100.5*
CSC1=NC(C)(C)C=C(/C=C/c2ccc(Cl)cc2)N1	0.4	i	23.9*	23.3	-1.0	45.5*	42.5*
O=c1c2ccccc2sc2nc(C3CCCCC3)n(Cc3ccco3)c(=O)c12	-25.1	i	26.4*	-0.4	-1.1	36.5*	42.6*
CCCCC1=CC2=C(c3ccco3)C(=O)C(C)(OC(=O)c3ccc(OC)cc3)C(=O)C2=CN1CC1CC1 (stereo not given)	·	i	8.6	7.1	-1.2	·	·
COc1cc2c(cc1OC)-c1cc(NC3CC3)nc(=O)n1CC2	6.1	i	2.1	1.0	43.6	·	·
COc1ccc(N2CCN(S(=O)(=O)CCNC(=O)Cc3ccc([N+](=O)[O-])cc3)CC2)cc1	2.0	i	67.7*	-0.4	-33.7	1.1	-2.6
CSC(=CC(=O)c1ccccc1)SC	4.4	i	0.3	-0.7	-3.8	·	·
Cc1ccccc1Nc1nc(N)nc(COC(=O)c2ccco2)n1	·	·	2.9	2.7	·	·	·
Cc1sc2nc3ccc(NCc4ccco4)nn3c(=O)c2c1C	4.1	i	31.0*	3.6	-17.5	65.9*	77.4*
CCc1cc(C(=O)NC2CCCc3c2cnn3-c2cccc(C)c2C)n(C)n1 (stereo not given)	-0.8	i	·	·	15.0	·	·
CCOC(=O)N1CCN(S(=O)(=O)/C=C/c2ccccc2)CC1	0.0	i	-6.8	2.2	-0.6	·	·
Cc1cc2nc(-c3cccc(Br)c3)c(Cc3ccccc3)n2c(C)c1Br	·	·	28.3*	8.9	·	32.2*	17.1*
CN(C)C(=O)C[n+]1ccc(C(N)=O)cc1	-5.8	i	4.5	-11.4	6.5	·	·
CCNC(=S)N/N=C/c1cc(Br)cc(Br)c1OC	-0.7	i	-5.1	0.0	-0.3	·	·
COc1cccc(/C=C/C(=O)c2ccc(NS(=O)(=O)c3ccc(C)cc3)cc2)c1	2.0	i	32.1*	-1.2	3.9	79.5*	61.4*
COc1cc(NC(=O)C/C(C)=N/NC(=O)c2cccs2)c(OC)cc1Cl	1.3	i	35.6*	-3.3	-4.8	8.3	15.7*
O=C(/C=C/c1ccc(-c2ccccc2[N+](=O)[O-])o1)c1ccc(F)cc1	5.4	i	28.9*	79.6*	-2.8	42.6*	32.7*
Cc1ccc(S(=O)(=O)N2CCCCC2)cc1NC(=O)Cn1cnnn1	-9.2	i	1.8	2.9	-2.2	·	·
Cc1cccc(C)c1NC(=O)C(CCc1ccccc1)n1c(=O)c(-c2ccccc2)nc2ccccc21 (stereo not given)	·	·	25.6*	14.6	·	31.2*	13.0*
CCOc1ccc(S(=O)(=O)N(CC(=O)NCc2cccnc2)c2ccc(C)cc2)cc1	0.3	i	-1.8	4.1	13.2	·	·
